Assay results: PubChem BioAssay (Tox21)
Values joined by “and” are separate entries in the source; they are usually repeats but may differ in a detail not shown here. Identical values can stand only once. Results filed as inconclusive are left out. Entries that show only a call come without a potency. A structure can be active in one record and inactive in another. Active and inactive are the calls of the source. Unless noted, calls come from the whole dose curve; as a rule, active = well fitted curve in the direction sought with a large enough effect in the repeat runs; inconclusive = weak or mixed curves; inactive = no such curve, though single readings can be large; an effect the other way counts as inactive or inconclusive. Starred links: 1 amine or outer side, 2 acyl side, 3 side chain; linkers in the order of their positions; H or OH if unused. Positions of bridges follow the written chain, without caps; N, C: chain ends. Non-standard residues stand in square brackets, D forms with d. Residues, ends and D or L forms follow the SMILES beside them. Chains are numbered I, II in the order given. Actinocin(9to1) = Cc1c2oc3c(C)ccc(C(=O)[*:1])c3nc-2c(C(=O)[*:2])c(N)c1=O; NMeV = CN[C@H](C(=O)O)C(C)C; Sar = CNCC(=O)O

What was measured:
[1] = qHTS assay to identify small molecule agonists of the hypoxia (HIF-1) signaling pathway - cell viability counter screen (AID 1224844; calls by dose curve; note: nearly all actives have a fitted effect of over 50% in size; note: potency is the fitted concentration of half-maximal effect)
Outline: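 Same wells as the HIF-1 reporter screen; ME-180 cells carrying HRE-bla, 17 hr treatment at 37C; CellTiter-Glo luminescence read after 30 min at room temperature.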

[2] = qHTS assay to identify small molecule agonists of H2AX (AID 1224845; active = well fitted activation curve with a large enough effect in the signal ratio in the repeat runs, not every such curve was filed as active; the % refers to the signal ratio; note: potency is the fitted concentration of half-maximal effect)
Outline: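 Phospho-H2AX Ser139 measured by HTRF (ex 320 nm; em 665 and 620 nm) after 24 hr antibody incubation. Compounds, 15 concentrations, 0.76% DMSO, were applied to CHO-K1 cells for 3hr at 37C before lysis.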

[3] = qHTS assay to identify small molecule antagonists of the estrogen related receptor (ERR) signaling pathway from Tox21 library (AID 1224848); note: nearly all actives have a fitted effect of over 50% in size; note: potency is the fitted concentration of half-maximal effect
Outline: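 Luciferase luminescence (ONE-Glo, 30 min room temperature) was the read-out. Cells of the NTP-supplied ERR line, 2,000 per well, were given 6 h at 37 C before compound addition in DMSO and 18 h exposure at 37 C.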

[4] = qHTS assay to identify small molecule agonists of the estrogen related receptor (ERR) signaling pathway from Tox21 library (AID 1224849; calls by dose curve; note: nearly all actives have a fitted effect of over 15% in size); details: ERR reporter cell line, ONE-Glo luciferase, 18 h
Outline: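 Reporter cells (ERR, NTP source) treated with Tox21 10K compounds 18 h, 37 C. Readout: ONE-Glo luminescence, 30 min RT.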

[5] = qHTS RealTime-Glo MT Cell Viability Assay in HepG2 cells - 24 hour (AID 1224867); note: nearly all actives have a fitted effect of over 50% in size; note: potency is the fitted concentration of half-maximal effect
Outline: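 Compound treatment began 5 h after plating HepG2 cells (600/well) with NanoLuc luciferase and prosubstrate. Plates stayed at 37 C for 40 h; luminescence was captured at six time points, 0 h through 40 h.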

[6] = A CellTox Green Cytotoxicity Assay to monitor cytotoxicity in HEK293 cells - 0 hour (AID 1224869); note: nearly all actives have a fitted effect of over 50% in size
Outline: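 Homogeneous no-lysis format: HEK293 cell suspension mixed with CellTox Green reagent, seeded, incubated 5 h at 37 C/5% CO2, then dosed by pintool with compound in DMSO.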

[7] = qHTS RealTime-Glo MT Cell Viability Assay in HepG2 cells - 40 hour (AID 1224870); note: nearly all actives have a fitted effect of over 50% in size; note: potency is the fitted concentration of half-maximal effect
Outline: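 Real-time viability: cells seeded at 600 per well together with NanoLuc and cell-permeant prosubstrate, compounds added after 5 h incubation. Luminescence tracked at 0, 8, 16, 24, 32 and 40 h of exposure.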

[8] = qHTS assay to identify small molecule agonists of H2AX - cell viability counter screen (AID 1224847; calls by dose curve; note: nearly all actives have a fitted effect of over 30% in size; note: potency is the fitted concentration of half-maximal effect)
Outline: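 Counter-screen for viability: CellTiter-Glo ATP luminescence read after 3 h compound treatment (15-point titration, 0.76% DMSO final) of CHO-K1 cells at 37C, with 30 min room-temperature reagent incubation.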

[9] = qHTS RealTime-Glo MT Cell Viability Assay in HEK293 cells - 32 hour (AID 1224868); note: nearly all actives have a fitted effect of over 50% in size; note: potency is the fitted concentration of half-maximal effect
Outline: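 Quantitative high-throughput screen of the Tox21 10K library in HEK293: cells and RealTime-Glo reagents plated together, compound added at 5 h, luminescence monitored through 40 h at 37 C.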

[10] = qHTS assay to identify small molecule agonists of the hypoxia (HIF-1) signaling pathway (AID 1224846; active = well fitted activation curve with a large enough effect in the signal ratio in the repeat runs, not every such curve was filed as active; the % refers to the signal ratio)
Outline: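 In ME-180 cells bearing an HRE-bla construct, 17 h treatment with DMSO-dissolved compounds at 37C was followed by CCF4-AM loading to quantify reporter induction.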

Row | Compound | Potency [1] | Potency [2] | Potency [3] | activity change, positive = activation ([4]; at 92.4 µM (top of the series)) | Potency [5] | Potency [6] | Potency [7] | Potency [8] | activity change, positive = activation ([4]; at 42.5 µM (top of the series)) | Potency [9] | Potency [10]
1 | O=C(Nc1ccccc1SSc1ccccc1NC(=O)c1ccccc1)c1ccccc1 | 15.6 µM (active) and 21.9 µM (active) | 18 µM (active) | 24.5 µM (active) and 43.3 µM (active) | -71.7% (inactive) and -62.7% (inactive) | inactive and 49 µM (active) | inactive | inactive | – | – | – | –
2 | CCCCCC(=O)O[C@]1(C(C)=O)CC[C@H]2[C@@H]3CCC4=CC(=O)CC[C@]4(C)[C@H]3CC[C@@]21C | 38.6 µM (active) | inactive | 24.2 µM (active) and 7.5 µM (active) | -61% (inactive) | inactive | inactive | inactive | 31.6 µM (active) | -35.8% (inactive) | 24.4 µM (active) | –
3 | CCn1cc(C(=O)O)c(=O)c2cc(F)c(N3CCNC(C)C3)c(F)c21 (stereo not given) | inactive | inactive | inactive | – | inactive | inactive | inactive | – | 3.97% (inactive) | inactive | –
4 | BrC1CCC(Br)C(Br)CCC(Br)C(Br)CCC1Br (stereo not given) | inactive | 89.4 µM (active) | 27.2 µM (active) and 58 µM (active) | -60.1% (inactive) and -54.5% (inactive) | – | inactive | inactive | – | – | inactive | –
5 | Cc1scc2c1N(C(=O)CN1CCN(C)CC1)c1ccccc1NC2=O | inactive | inactive | – | – | inactive | – | inactive | inactive | – | inactive | –
6 | O=C1NCC2(CCN(CCc3ccccc3)CC2)O1 | inactive | inactive | – | – | inactive | inactive | inactive | inactive | – | inactive | –
7 | c1ccc2c(c1)CCCC2C1=NCCN1 (stereo not given) | inactive | inactive | – | – | inactive | inactive | inactive | inactive | – | inactive | –
8 | Cc1c2oc3c(C)ccc(C(=O)N[C@@H]4C(=O)N[C@H](C(C)C)C(=O)N5CCC[C@H]5C(=O)N(C)CC(=O)N(C)[C@@H](C(C)C)C(=O)O[C@@H]4C)c3nc-2c(C(=O)N[C@@H]2C(=O)N[C@H](C(C)C)C(=O)N3CCC[C@H]3C(=O)N(C)CC(=O)N(C)[C@@H](C(C)C)C(=O)O[C@@H]2C)c(N)c1=O (I: T[dV]P[Sar][NMeV] / II: T[dV]P[Sar][NMeV]; ester I:1-I:C, II:1-II:C; linker I:N-II:N via Actinocin(9to1)) | inactive | 1.1 µM (active) | – | – | 8.47 µM (active) and 2.68 µM (active) | – | – | inactive | – | 12 nM (active) and 21.3 nM (active) | –
9 | Oc1c(Cl)cc(Cl)c(Cl)c1Cc1c(O)c(Cl)cc(Cl)c1Cl | 19.4 µM (active) and 19.5 µM (active) | inactive | 3.05 µM (active) and 2.73 µM (active) and 3.35 µM (active) | -37.2% (inactive) and -60.8% (inactive) | inactive | inactive | inactive and 38.9 µM (active) | 25.2 µM (active) and 40.1 µM (active) | -49.7% (inactive) | 3.08 µM (active) and 5.49 µM (active) | –
10 | CNC1(C)C2CCC(C2)C1(C)C (stereo not given) | inactive | inactive | inactive | – | inactive | – | inactive | – | 0.179% (inactive) | inactive | –
11 | N[C@@H]1CONC1=O | inactive | inactive | inactive | – | inactive | inactive | inactive | – | 7.16% (inactive) | inactive | –
12 | NC(N)=Nc1nc(CSCC/C(N)=N/S(N)(=O)=O)cs1 | inactive | inactive | inactive | 4.57% (inactive) | inactive | inactive | inactive | inactive | 8.96% (inactive) | inactive | –
13 | C=CC(=O)OCCCCCCOC(=O)C=C | – | 114 µM (active) | inactive | -0.87% (active) and -57.5% (active) | inactive and 43.6 µM (active) | inactive | inactive | – | – | 49 µM (active) | –
14 | NC12CC3CC(CC(C3)C1)C2 | inactive | inactive | – | – | inactive | – | inactive | – | – | inactive | –
15 | Nc1cc(S(=O)(=O)O)cc2cc(S(=O)(=O)O)cc(O)c12 | inactive and 4.9 µM (active) | – | – | – | inactive | – | inactive | – | – | inactive | –
16 | Nc1nc(=S)c2[nH]cnc2[nH]1 | – | inactive | – | – | inactive | inactive | inactive | inactive | – | 23.9 µM (active) and 19.5 µM (active) | inactive
17 | CC(COc1ccccc1)N(CCCl)Cc1ccccc1 (stereo not given) | 49.5 µM (active) and inactive | 113 µM (active) | – | – | inactive | inactive | inactive | – | – | 49.5 µM (active) and 49 µM (active) | –
18 | CCn1c2ccccc2c2cc(N)ccc21 | inactive | – | 34 µM (active) | -48% (inactive) and -30.3% (inactive) and -32.3% (inactive) | inactive | inactive | inactive | inactive | – | inactive | –
19 | c1cc(C(c2ccc(OCC3CO3)cc2)C(c2ccc(OCC3CO3)cc2)c2ccc(OCC3CO3)cc2)ccc1OCC1CO1 (stereo not given) | inactive | – | inactive | -18.6% (inactive) and 0.394% (inactive) | inactive | – | inactive | inactive | – | inactive | inactive
20 | COc1ccc(CCN2CCC(Nc3nc4ccccc4n3Cc3ccc(F)cc3)CC2)cc1 | 12.6 µM (active) | – | 12.5 µM (active) and 26.6 µM (active) | -76.4% (inactive) | 17.8 µM (active) and 13.4 µM (active) | inactive | 15.8 µM (active) and 10.7 µM (active) | – | -69.8% (inactive) | 6.3 µM (active) and 15.1 µM (active) | –
